Measurements taken from PubChem BioAssay (Tox21).
Calls of active or inactive are those of the source. Unless noted, the call rests on the fitted dose curve; in most records, active means well fitted curve in the direction sought with a large enough effect in the repeat runs; inconclusive means weak or mixed curves; inactive means flat fitted curve, though single readings scatter.

Tests used:
[1] = qHTS assay to test for compound auto fluorescence at 535 nm (green) in HEK293 cells (AID 720680); further: potency means the concentration at half of the fitted maximal effect
[2] = qHTS assay to test for compound auto fluorescence at 460 nm (blue) in HEK293 cell free culture (AID 720681)
How it was run: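 Blue fluorescence (Ex 405/Em 460 nm, triamterene-equivalent) was read immediately after pin transfer of compound or DMSO into medium (DMEM, 10% FBS) without cells.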

[3] = qHTS assay to test for compound auto fluorescence at 535 nm (green) in HEK293 cell free culture (AID 720682); further: potency means the concentration at half of the fitted maximal effect
How it was run: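 Fluorescein serves as the green reference fluorophore; each compound's intrinsic emission at 535 nm (excitation 485 nm) is reported as an equivalent amount of that dye, measured in serum-containing DMEM without cells.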

[4] = qHTS assay to test for compound auto fluorescence at 460 nm (blue) in HepG2 cell free culture (AID 720685)
How it was run: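 Compound (23 nL) or DMSO pinned into cell-free MEM with 10% FBS; blue fluorescence read at 405/460 nm excitation/emission, expressed as auto-fluorescence equivalency to triamterene.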

[5] = qHTS assay to test for compound auto fluorescence at 535 nm (green) in HepG2 cell free culture (AID 720686); further: potency means the concentration at half of the fitted maximal effect
[6] = qHTS assay to test for compound auto fluorescence at 460 nm (blue) in HepG2 cells (AID 720687)
How it was run: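 Blue-channel autofluorescence (Ex/Em 405/460 nm, triamterene-equivalent) was measured after 1 hr compound exposure at 37 C, 5% CO2. Cells were HepG2, plated overnight at 37 C in MEM plus 10% FBS.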

[7] = target: Glucocorticoid receptor (Homo sapiens) (UniProt P04150); test: qHTS assay to identify small molecule agonists of the glucocorticoid receptor (GR) signaling pathway (AID 720691; active means well fitted activation curve with a large enough effect in the signal ratio in the repeat runs, not every such curve was filed as active; inconclusive means weak or mixed curves, or effect the other way; inactive means no such curve, though single readings can be large or run the other way; the % refers to the signal ratio; further: potency means the concentration at half of the fitted maximal effect); details: GR-bla HeLa, beta-lactamase reporter ratio, 18 h; activation: at 62.4 µM (top of the series)
Sequence of Glucocorticoid receptor (Homo sapiens) (P04150 whole entry, looked up): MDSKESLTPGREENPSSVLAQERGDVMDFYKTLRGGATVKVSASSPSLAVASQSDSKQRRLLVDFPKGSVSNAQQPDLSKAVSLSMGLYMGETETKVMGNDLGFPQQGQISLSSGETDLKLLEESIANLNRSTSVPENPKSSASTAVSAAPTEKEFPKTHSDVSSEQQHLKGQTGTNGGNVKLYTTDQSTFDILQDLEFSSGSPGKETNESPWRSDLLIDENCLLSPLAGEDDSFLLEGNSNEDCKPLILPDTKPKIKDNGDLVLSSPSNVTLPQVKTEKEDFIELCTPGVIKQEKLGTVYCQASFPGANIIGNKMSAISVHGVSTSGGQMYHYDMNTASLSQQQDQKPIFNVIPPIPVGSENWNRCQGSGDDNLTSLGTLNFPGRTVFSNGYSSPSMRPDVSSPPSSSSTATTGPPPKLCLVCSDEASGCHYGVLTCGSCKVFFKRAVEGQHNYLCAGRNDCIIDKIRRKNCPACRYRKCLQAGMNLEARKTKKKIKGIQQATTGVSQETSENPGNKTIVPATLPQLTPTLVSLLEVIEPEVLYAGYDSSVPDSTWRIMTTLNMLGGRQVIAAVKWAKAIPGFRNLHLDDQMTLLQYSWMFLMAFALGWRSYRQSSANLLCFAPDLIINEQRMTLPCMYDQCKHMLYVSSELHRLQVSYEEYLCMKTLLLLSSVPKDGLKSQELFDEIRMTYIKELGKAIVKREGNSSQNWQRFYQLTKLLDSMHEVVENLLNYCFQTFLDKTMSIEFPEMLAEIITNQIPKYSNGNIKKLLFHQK
How it was run: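 qHTS in GR-bla HeLa cells: 4 h settling at 37 C/5% CO2, 18 h compound incubation at 37 C, 2 h LiveBLAzer B/G FRET substrate at room temperature, fluorescence intensity measured.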

[8] = qHTS assay to test for compound auto fluorescence at 590 nm (red) in HEK293 cell free culture (AID 720683)
How it was run: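 Red-channel autofluorescence of compounds in culture medium (DMEM, 10% FBS), no cells, measured at 540/590 nm. Rose Bengal sodium is the reference fluorophore for equivalence.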

[9] = qHTS assay to test for compound auto fluorescence at 590 nm (red) in HepG2 cell free culture (AID 720684)
How it was run: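 Plate contents were MEM with 10% FBS plus test compound or DMSO, no cells. Fluorescence was recorded with 540 nm excitation and 590 nm emission.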

[10] = target: Glucocorticoid receptor (Homo sapiens) (UniProt P04150); test: qHTS assay to identify small molecule antagonists of the glucocorticoid receptor (GR) signaling pathway (AID 720692; active means well fitted inhibition curve with a large enough effect in the signal ratio in the repeat runs, not every such curve was filed as active; inconclusive means weak or mixed curves, or effect the other way; inactive means no such curve, though single readings can be large or run the other way; the % refers to the signal ratio)
How it was run: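 Inhibition of glucocorticoid signalling is measured in HeLa cells with a GRE-controlled beta-lactamase reporter; cells are co-treated with compound and 5 nM dexamethasone (final) for 18 h before FRET substrate readout.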

Measured: Potency
Tags describe the fitted curve by direction and shape or compound fluorescence and quenching.

Cc1cc(/C=C/c2ccc3cc(N(C)C)ccc3[n+]2C)c(C)n1-c1ccccc1
not listed: [8] | [9] | [10]
inactive: all other assays above

CC#CCC(C)[C@H](O)/C=C/[C@@H]1[C@H]2c3cccc(CCCC(=O)O)c3O[C@H]2C[C@H]1O (stereo partly drawn)
not listed: [2] | [7] | [10]
inactive: all other assays above

O=C(Cc1cccs1)N[C@@H]1C(=O)N2C(C(=O)[O-])=C(C[n+]3ccccc3)CS[C@H]12
not listed: [5] | [7]
inactive: all other assays above

CO[C@H]1[C@@H](O)[C@H](N)[C@@H](O[C@H]2O[C@H]([C@H](C)N)CC[C@H]2N)[C@H](O)[C@@H]1N(C)C(=O)CN
not listed: [8]
inactive: all other assays above

CC(=O)O[C@H]1CC[C@@]2(C)C(=CC[C@@H]3[C@@H]2CC[C@]2(C)C(c4cccnc4)=CC[C@@H]32)C1
not listed: [2] | [7] | [10]
inactive: all other assays above

CCOc1cc(-c2nccc3cc(OC)c(OC)cc23)cc(OCC)c1OCC
not listed: [8]
inactive: all other assays above

CC(C)c1nc(N(C)S(C)(=O)=O)nc(-c2ccc(F)cc2)c1/C=C/C(O)CC(O)CC(=O)O (stereo not drawn)
not listed: [5] | [7]
inactive: all other assays above

CNC(=O)c1c(I)c(C(=O)NCC(=O)Nc2c(I)c(C(=O)O)c(I)c(C(=O)NCCO)c2I)c(I)c(N(C)C(C)=O)c1I
not listed: [2] | [7] | [10]
inactive: all other assays above

CCC[C@@]1(CCc2ccccc2)CC(O)=C([C@H](CC)c2cccc(NS(=O)(=O)c3ccc(C(F)(F)F)cn3)c2)C(=O)O1
not listed: [8] | [10]
inactive: all other assays above

COc1cc(C)c(/C=C/C(C)=C/C=C/C(C)=C/C(=O)O)c(C)c1C
not listed: [8] | [10]
inactive: all other assays above

COC(=O)[C@H]1[C@H]2C[C@@H]3c4[nH]c5cc(OC)ccc5c4CCN3C[C@H]2C[C@@H](OC(=O)/C=C/c2cc(OC)c(OC)c(OC)c2)[C@@H]1OC
not listed: [8] | [10]
inactive: all other assays above

O=C(O)CO.[NH2-].[NH2-].[Pt+2]
not listed: [7] | [8] | [10]
inactive: all other assays above

Clc1ccc(COC(Cn2ccnc2)c2ccc(Cl)cc2Cl)c(Cl)c1 (stereo not drawn)
not listed: [7] | [8]
inactive: all other assays above

N#Cc1ccc2c(c1)N(CCCN1CCC(O)CC1)c1ccccc1S2
not listed: [7] | [8]
inactive: all other assays above

CN[C@@H]1CCc2[nH]c3ccc(C(N)=O)cc3c2C1
not listed: [8]
inactive: all other assays above

CC1(C)S[C@@H]2[C@H](NC(=O)[C@H](NC(=O)N3CCN(S(C)(=O)=O)C3=O)c3ccccc3)C(=O)N2[C@H]1C(=O)O
not listed: [7] | [8]
inactive: all other assays above

O=C(O)CN(CC(=O)O)CC1=CC2C(=CC1=O)Oc1cc(O)c(CN(CC(=O)O)CC(=O)O)cc1C21OC(=O)c2ccccc21 (stereo not drawn)
inactive: [2] | [4] | [6]
active: [1] 11.2 µM [fluorescent] | [3] 11.2 µM [fluorescent] | [5] 11.2 µM [fluorescent]

O=C1CSC2(CCN(CCCN3c4ccccc4Sc4ccc(Cl)cc43)CC2)N1
not listed: [7] | [8] | [10]
inactive: all other assays above

CO[C@H]1C[C@H](O[C@H]2[C@H](C)[C@@H](O[C@@H]3O[C@H](C)C[C@H](N(C)C)[C@H]3OC(C)=O)[C@@H](C)C[C@]3(CO3)C(=O)[C@H](C)[C@@H](OC(C)=O)[C@@H](C)[C@@H](C)OC(=O)[C@@H]2C)O[C@@H](C)[C@@H]1OC(C)=O
inactive: [1] | [2] | [3] | [9] | [4] | [6]

O=C(NNCS(=O)(=O)O)c1ccncc1
not listed: [8] | [10]
inactive: all other assays above

CC1=C(C(=O)OCCN(Cc2ccccc2)c2ccccc2)C(c2cccc([N+](=O)[O-])c2)C(P2(=O)OCC(C)(C)CO2)=C(C)N1 (stereo not drawn)
not listed: [2] | [7] | [10]
inactive: all other assays above

O=C1O[C@H]2[C@H](O)[C@@H]1OC(O)[C@H]2O (stereo partly drawn)
not listed: [8]
inactive: all other assays above

CCN(CC)CCC(=O)N1c2ccccc2Sc2ccc(Cl)cc21
not listed: [8] | [10]
inactive: all other assays above

CCN(CC)CCOc1ccc2nc(N(C)C)sc2c1
not listed: [2] | [7] | [10]
inactive: all other assays above

COc1cc(/C=C/C(=O)N2CCN(CC(=O)N3CCCC3)CC2)cc(OC)c1OC
not listed: [8] | [10]
inactive: all other assays above

CC[C@H]1OC(=O)[C@H](C)[C@@H](O[C@H]2C[C@@](C)(OC)[C@@H](O)[C@H](C)O2)[C@H](C)[C@@H](O[C@@H]2O[C@H](C)C[C@H](N(C)C)[C@H]2O)[C@](C)(O)C[C@@H](C)[C@@H]2N[C@@H](COCCOC)O[C@@H]([C@H]2C)[C@]1(C)O
not listed: [7] | [8] | [10]
inactive: all other assays above

OC(CN1CCCCC1)c1cc(-c2ccccc2)on1 (stereo not drawn)
not listed: [7] | [8] | [10]
inactive: all other assays above

CC(NNC(=O)c1ccccc1)c1ccccc1 (stereo not drawn)
not listed: [2] | [7] | [10]
inactive: all other assays above

FC(F)(F)C(F)(F)C(F)(F)C(F)(F)C(F)(F)C(F)(F)F
not listed: [2]
inactive: all other assays above

CC(C)(C)C1(O)CCN2CC3c4ccccc4CCc4cccc(c43)C2C1 (stereo not drawn)
not listed: [2] | [10]
inactive: all other assays above

CCN1C(=O)NC(c2ccccc2)C1=O (stereo not drawn)
not listed: [2] | [5]
inactive: all other assays above

CC1(S(=O)(=O)O)CC(=O)c2ccccc2C1=O (stereo not drawn)
not listed: [1] | [7] | [10]
inactive: all other assays above

C[C@]12CCC(=O)C=C1CC[C@@H]1[C@@H]2[C@@H](O)C[C@@]2(C)[C@H]1CC[C@]2(O)C(=O)COP(=O)(O)O
active: [7] 0.674 µM [inconclusive]
not listed: [2] | [8] | [10]
inactive: all other assays above

Nc1c(Br)cc(Br)cc1CNC1CCC(O)CC1 (stereo not drawn)
not listed: [2] | [10]
inactive: all other assays above

COc1ccc(-c2noc(CC(=O)O)c2-c2ccc(OC)cc2)cc1
not listed: [2]
inactive: all other assays above

Cc1cc2nc3c(=O)[nH]c(=O)nc-3n(C[C@H](O)[C@H](O)[C@H](O)COP(=O)(O)OP(=O)(O)OC[C@H]3O[C@@H](n4cnc5c(N)ncnc54)[C@H](O)[C@@H]3O)c2cc1C
active: [1] 22.4 µM [fluorescent] | [3] 15.8 µM [fluorescent] | [5] 12.6 µM [fluorescent]
not listed: [2] | [10]
inactive: all other assays above

CC(=O)N=c1sc(S(N)(=O)=O)nn1C
not listed: [2]
inactive: all other assays above

C=CC[C@@H]1/C=C(\C)C[C@H](C)C[C@H](OC)[C@H]2O[C@@](O)(C(=O)C(=O)N3CCCC[C@H]3C(=O)O[C@H](/C(C)=C/[C@@H]3CC[C@@H](O)[C@H](OC)C3)[C@H](C)[C@@H](O)CC1=O)[C@H](C)C[C@@H]2OC
not listed: [2] | [10]
inactive: all other assays above

CN1CCCC(CN2c3ccccc3Sc3ccccc32)C1 (stereo not drawn)
not listed: [2]
inactive: all other assays above

O=C1C(=O)c2ncccc2-c2cccnc21
inactive: [1] | [3] | [8] | [9] | [5]
